Assay [1] is described as follows: ATG_CRE_CIS: Attagene CIS-FACTORIAL HepG2 Assay for human cAMP Responsive Element (CRE) binding protein 3 (AID 2282926). The settings on record: HepG2 CRE cis-reporter, Attagene multiplexed mRNA; actives raise or lower the signal. In a few lines:
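Readout: fluorescently labelled reporter transcripts resolved by capillary electrophoresis after RT-PCR, taken 24 h post-dosing in transfected HepG2. Endogenous transcription factor activity drives each cis-element reporter; gain or loss of signal fitted relative to DMSO control.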

Assay [2] has as its target CCAAT/enhancer-binding protein beta (Homo sapiens) (UniProt P17676). The assay can be described thus: ATG_C_EBP_CIS: Attagene CIS-FACTORIAL HepG2 Assay for human CCAAT/Enhancer Binding Protein (C/EBP) beta (AID 2282927). As to conditions: HepG2 Attagene cis-factorial transcription factor reporter; actives raise or lower the signal. In a few lines: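 HepG2, transient MRTU transfection, 24 h treatment. RT-PCR plus CE fluorescence; DMSO negative control, bidirectional fit.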

Assay [3] in a line: ATG_CMV_CIS: Attagene CIS-FACTORIAL HepG2 Assay for human CMV (Internal Marker) (AID 2282928).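 Also: endpoint acts as a background internal control marker rather than a target.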 The settings on record: HepG2 CMV promoter reporter, transcription factor profiling; actives raise or lower the signal. In a few lines: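 Bidirectional fits against DMSO are applied to reporter mRNA, read by RT-PCR with capillary electrophoresis, from HepG2 cells exposed 24 h. The endpoint serves as an internal CMV background marker within the cis-factorial reporter panel.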

A short description of assay [4]: ATG_AP_1_CIS: Attagene CIS-FACTORIAL HepG2 Assay for human Activator Protein 1 (AP-1) (AID 2282931). As to conditions: HepG2 Attagene cis-factorial AP-1 reporter mRNA; actives raise or lower the signal. In a few lines: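 Reporter transcripts were measured 24 h after dosing by RT-PCR and capillary electrophoresis of fluorescent fragments. Cells: HepG2 carrying transfected cis-regulated reporter constructs reading endogenous factor activity. Gain or loss fitted against DMSO.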

The nature of assay [5]: ATG_BRE_CIS: Attagene CIS-FACTORIAL HepG2 Assay for human Bone Morphogenetic Protein (BMP) Response Element (BRE) (AID 2282933). As to conditions: HepG2 BMP response element reporter, Attagene transcription factor profiling; actives raise or lower the signal. In a few lines: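 Gain- or loss-of-signal was derived by bidirectional fitting against DMSO controls. The signal came from reporter mRNA, measured by RT-PCR and capillary electrophoresis, in HepG2 cells transiently carrying multiple reporter units and dosed for 24 h.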

In assay [6] the target is Retinoic acid receptor alpha (Homo sapiens) (UniProt P10276). As to the kind of experiment: ATG_DR5_RAR_CIS: Attagene CIS-FACTORIAL HepG2 Assay for human Retinoic Acid Receptor Alpha (RARE), DR5 submotif (AID 2282934). As to conditions: HepG2 Attagene cis-factorial RARE DR5 reporter, mRNA; actives raise or lower the signal. In a few lines: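 After 24 h of chemical exposure, transiently transfected HepG2 cells were lysed for total RNA; the DR5-regulated reporter transcript was quantified via RT-PCR and capillary electrophoresis, with activity fitted bidirectionally against DMSO.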
Retinoic acid receptor alpha (Homo sapiens), sequence (P10276 whole entry, looked up): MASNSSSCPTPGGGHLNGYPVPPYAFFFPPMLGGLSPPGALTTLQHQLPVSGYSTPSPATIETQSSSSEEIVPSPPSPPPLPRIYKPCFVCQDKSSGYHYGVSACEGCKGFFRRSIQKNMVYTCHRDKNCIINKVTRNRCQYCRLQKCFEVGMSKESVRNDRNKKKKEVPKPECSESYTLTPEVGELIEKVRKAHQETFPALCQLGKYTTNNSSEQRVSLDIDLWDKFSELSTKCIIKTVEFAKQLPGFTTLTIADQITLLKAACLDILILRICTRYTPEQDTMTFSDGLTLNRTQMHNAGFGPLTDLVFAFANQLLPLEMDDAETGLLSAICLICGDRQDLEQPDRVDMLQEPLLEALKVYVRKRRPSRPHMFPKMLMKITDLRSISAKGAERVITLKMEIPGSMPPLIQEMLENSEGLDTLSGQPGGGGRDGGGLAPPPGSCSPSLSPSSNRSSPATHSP

For assay [7], the target named is Transcription factor E2F1 (Homo sapiens) (UniProt Q01094). The assay can be described thus: ATG_E2F_CIS: Attagene CIS-FACTORIAL HepG2 Assay for human E2F Transcription Factor 1 (AID 2282935). The settings on record: HepG2 Attagene cis-reporter, E2F reporter RNA transcripts; actives raise or lower the signal. In a few lines: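 Liver-derived HepG2 cells expressing transfected promoter-driven reporter units received test chemical for 24 hours. Signal gains or losses were fitted bidirectionally against DMSO.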
Transcription factor E2F1 (Homo sapiens), sequence (Q01094 whole entry, looked up): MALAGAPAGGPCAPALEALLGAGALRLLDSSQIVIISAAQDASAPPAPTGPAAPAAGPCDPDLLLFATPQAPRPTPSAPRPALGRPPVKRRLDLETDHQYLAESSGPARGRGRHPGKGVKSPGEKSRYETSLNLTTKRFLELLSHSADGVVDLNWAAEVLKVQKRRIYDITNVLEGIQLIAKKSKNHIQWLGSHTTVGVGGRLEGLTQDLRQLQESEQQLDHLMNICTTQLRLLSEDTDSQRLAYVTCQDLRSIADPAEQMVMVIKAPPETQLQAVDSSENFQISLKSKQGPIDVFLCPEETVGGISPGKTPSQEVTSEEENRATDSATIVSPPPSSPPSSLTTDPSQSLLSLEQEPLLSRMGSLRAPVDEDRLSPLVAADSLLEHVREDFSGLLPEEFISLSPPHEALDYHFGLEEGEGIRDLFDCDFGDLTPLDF

Assay [8] in a line: ATG_E_Box_CIS: Attagene CIS-FACTORIAL HepG2 Assay for human Enhancer Box (E-box) (AID 2282936). The settings on record: HepG2 E-box cis-reporter transcription, actives raise or lower the signal. In a few lines: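 In this cell-based setup, HepG2 cells bearing transfected promoter-driven reporter units were exposed to chemicals for 24 h; reporter transcripts were amplified, 6-FAM-labelled, cut with HpaI and sized by capillary electrophoresis.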

Assay [9] can be described thus: ATG_M_61_CIS: Attagene CIS-FACTORIAL HepG2 Assay for M61 Transcription Factor (Internal Marker) (AID 2282937). The settings on record: HepG2 Attagene CIS-FACTORIAL M61 internal marker reporter; actives raise or lower the signal. In a few lines: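 Readout: fluorescent reporter mRNA fragments resolved by capillary electrophoresis after RT-PCR. Transiently transfected human HepG2 cells carried MRTU constructs reporting endogenous TF activity; 24 h chemical exposure; gain or loss of signal fitted relative to DMSO.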

Assay [10] in a line: ATG_EGR_CIS: Attagene CIS-FACTORIAL HepG2 Assay for human Early Growth Response 1 (EGR1) (AID 2282938). As to conditions: HepG2 Attagene CIS-FACTORIAL EGR reporter mRNA; actives raise or lower the signal. In a few lines:
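Read-out: fluorescent reporter-mRNA fragments resolved by capillary electrophoresis after RT-PCR, 24 h post-dose in transiently transfected HepG2. Endogenous transcription-factor activity reported via cis-element-regulated reporter units; gain or loss fitted relative to DMSO.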

A short description of assay [11]: ATG_M_19_CIS: Attagene CIS-FACTORIAL HepG2 Assay for M19 Transcription Factor (Internal Marker) (AID 2282939). The settings on record: HepG2 Attagene CIS-FACTORIAL M19 internal marker reporter; actives raise or lower the signal. In a few lines: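 Following a 24 h exposure, RNA from transfected HepG2 cells was reverse-transcribed, PCR-amplified with reporter-specific primers, end-labelled with 6-FAM and HpaI-digested before capillary separation. Values represent gain or loss versus DMSO.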

Assay [12] in a line: ATG_ERE_CIS: Attagene CIS-FACTORIAL HepG2 Assay for Estrogen Response Element (ERE) (AID 2282940). The settings on record: HepG2 ERE cis-reporter, Attagene RNA transcript; actives raise or lower the signal. In a few lines:
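HepG2, transient cis-reporter units, 24 h exposure. RNA isolated, oligo(dT) RT, reporter-specific PCR, FAM extension, HpaI cut, CE detection. Gain/loss-of-signal vs DMSO.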

The nature of assay [13]: ATG_Ets_CIS: Attagene CIS-FACTORIAL HepG2 Assay for human Erythroblast Transformation Specific (ETS) (AID 2282941). As to conditions: HepG2 ETS cis-reporter transcription, actives raise or lower the signal. In a few lines: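 Endogenous transcription factor activity read as reporter mRNA via RT-PCR and capillary electrophoresis, with gain or loss fitted bidirectionally against DMSO. Human HepG2 liver cells, transiently transfected CIS reporter constructs, 24 h exposure.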

For assay [14], the target named is Hepatocyte nuclear factor 3-beta (Homo sapiens) (UniProt Q9Y261). The assay can be described thus: ATG_FoxA2_CIS: Attagene CIS-FACTORIAL HepG2 Assay for human Forkhead box A2 (FOXA2) (AID 2282942). As to conditions: HepG2 cis-reporter transcription factor activity, 24 h; actives raise or lower the signal. In a few lines:
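Readout: fluorescent reporter transcripts resolved by capillary electrophoresis after RT-PCR. Transiently transfected HepG2, 24 h compound exposure, endogenous TF activity at cis promoter elements. Gain or loss of signal fitted relative to DMSO.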

Assay [15] is described as follows: ATG_FoxO_CIS: Attagene CIS-FACTORIAL HepG2 Assay for human Forkhead box O (FoxO) (AID 2282943). The settings on record: HepG2 Attagene cis-reporter, FoxO element, mRNA; actives raise or lower the signal. In a few lines:
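Transfected HepG2 reporter cells exposed to test chemical for 24 h; reporter RNA measured by reverse transcription, PCR and fluorescent capillary electrophoresis; curves fitted for increases and decreases against DMSO.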

For assay [16], the target named is Aryl hydrocarbon receptor (Homo sapiens) (UniProt P35869). The assay can be described thus: ATG_Ahr_CIS: Attagene CIS-FACTORIAL HepG2 Assay for human Aryl Hydrocarbon Receptor (Ahr) (AID 2282930). As to conditions: HepG2 AhR cis-factorial reporter transcription; actives raise or lower the signal. In a few lines: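 Endogenous factor activity is tracked through cis-promoter reporter units transfected into HepG2 cells. Transcript levels at 24 h are read by fluorescent RT-PCR and capillary electrophoresis, with activity in either direction scored relative to DMSO.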
Aryl hydrocarbon receptor (Homo sapiens), sequence (P35869 whole entry, looked up): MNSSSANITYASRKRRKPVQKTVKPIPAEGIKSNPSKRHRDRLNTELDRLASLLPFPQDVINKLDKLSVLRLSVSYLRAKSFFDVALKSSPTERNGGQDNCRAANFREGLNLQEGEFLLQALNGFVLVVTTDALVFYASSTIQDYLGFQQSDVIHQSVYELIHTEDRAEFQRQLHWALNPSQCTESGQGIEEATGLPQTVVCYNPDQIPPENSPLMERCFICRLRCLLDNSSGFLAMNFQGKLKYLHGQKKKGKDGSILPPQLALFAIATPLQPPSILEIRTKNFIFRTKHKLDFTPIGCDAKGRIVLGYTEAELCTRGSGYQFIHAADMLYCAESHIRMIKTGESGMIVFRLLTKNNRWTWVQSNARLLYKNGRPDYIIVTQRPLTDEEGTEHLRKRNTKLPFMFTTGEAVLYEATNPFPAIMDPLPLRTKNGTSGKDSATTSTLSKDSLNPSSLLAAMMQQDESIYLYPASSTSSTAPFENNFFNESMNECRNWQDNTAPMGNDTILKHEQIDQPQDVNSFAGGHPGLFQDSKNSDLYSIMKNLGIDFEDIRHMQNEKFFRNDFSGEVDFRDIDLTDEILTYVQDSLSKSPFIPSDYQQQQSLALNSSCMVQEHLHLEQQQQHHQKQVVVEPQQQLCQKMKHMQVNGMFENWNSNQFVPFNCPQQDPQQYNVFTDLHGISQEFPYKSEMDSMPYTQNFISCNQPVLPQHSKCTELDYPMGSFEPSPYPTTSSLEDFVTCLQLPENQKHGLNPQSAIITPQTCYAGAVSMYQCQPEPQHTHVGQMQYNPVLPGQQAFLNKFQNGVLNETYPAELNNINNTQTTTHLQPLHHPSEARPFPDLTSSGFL

Assay [17] is described as follows: ATG_GATA_CIS: Attagene CIS-FACTORIAL HepG2 Assay for human GATA Binding Protein (AID 2282944). The settings on record: HepG2 GATA cis-element reporter, Attagene multiplex mRNA; actives raise or lower the signal. In a few lines: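 DMSO serves as negative control and baseline for bidirectional fitting of reporter mRNA changes. HepG2 cells bearing transiently transfected cis-promoter reporters were exposed 24 h; transcripts detected via RT-PCR and capillary electrophoresis.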

Assay [18] in a line: ATG_AP_2_CIS: Attagene CIS-FACTORIAL HepG2 Assay for human Activator Protein 2 (AP-2) (AID 2282932). As to conditions: HepG2 AP-2 cis-reporter, Attagene transcription factor profiling; actives raise or lower the signal. In a few lines:
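Liver-derived HepG2 line, cis-reporter system measuring endogenous factors; 24 h dosing; reporter mRNA detected by fluorescent RT-PCR and capillary electrophoresis.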

Assay [19] can be described thus: ATG_DR4_LXR_CIS: Attagene CIS-FACTORIAL HepG2 Assay for human Liver X Receptor (LXR), DR4 submotif (AID 2282929). The settings on record: HepG2 Attagene DR4 cis-reporter, mRNA transcription; actives raise or lower the signal. In a few lines:
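Readout: reporter transcript fluorescence after RT-PCR and capillary electrophoresis, fitted bidirectionally against DMSO controls. Human HepG2 liver cells carried transiently transfected multiplexed reporter constructs; endogenous transcription factor activity measured 24 h post-dosing.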

The source of these data is PubChem BioAssay (EPA / NIEHS).

The structures appear in SMILES notation. The source made the active and inactive calls. The calls were made as follows: active = hit-call score of the fitted dose curve at least 0.9, where 1 is the maximum; inactive = score below 0.9.

By AC50 is commonly meant the midpoint of the concentration-response curve, whichever way the signal moves.

Hepatocyte nuclear factor 3-beta (Homo sapiens), sequence (Q9Y261 whole entry, looked up): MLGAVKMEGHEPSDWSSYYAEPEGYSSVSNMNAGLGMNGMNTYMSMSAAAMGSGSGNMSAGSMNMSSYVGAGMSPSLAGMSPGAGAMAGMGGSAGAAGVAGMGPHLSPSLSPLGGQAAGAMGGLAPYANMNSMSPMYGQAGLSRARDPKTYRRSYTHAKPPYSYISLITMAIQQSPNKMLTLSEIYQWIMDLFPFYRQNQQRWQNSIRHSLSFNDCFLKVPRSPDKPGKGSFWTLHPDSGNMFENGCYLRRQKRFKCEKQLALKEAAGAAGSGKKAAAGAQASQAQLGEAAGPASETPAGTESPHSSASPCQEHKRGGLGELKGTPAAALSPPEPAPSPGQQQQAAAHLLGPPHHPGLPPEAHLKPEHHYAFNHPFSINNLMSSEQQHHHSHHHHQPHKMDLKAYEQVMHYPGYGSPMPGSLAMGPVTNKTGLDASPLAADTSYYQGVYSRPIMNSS
CCAAT/enhancer-binding protein beta (Homo sapiens), sequence (P17676 whole entry, looked up): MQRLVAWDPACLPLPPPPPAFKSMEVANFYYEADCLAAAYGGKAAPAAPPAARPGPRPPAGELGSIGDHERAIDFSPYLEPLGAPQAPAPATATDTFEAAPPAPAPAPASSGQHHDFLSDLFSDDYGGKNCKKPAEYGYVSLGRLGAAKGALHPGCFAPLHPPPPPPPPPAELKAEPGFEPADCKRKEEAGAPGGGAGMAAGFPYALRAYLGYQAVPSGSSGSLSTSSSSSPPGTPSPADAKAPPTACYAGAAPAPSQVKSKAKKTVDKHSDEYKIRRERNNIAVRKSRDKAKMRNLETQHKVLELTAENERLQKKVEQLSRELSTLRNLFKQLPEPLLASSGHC

`OCC(F)(F)C(F)(F)C(F)(F)C(F)(F)C(F)(F)C(F)(F)CO`: the compound was classed as inactive in [1], in assay [2], in assay [3], in assay [4], in assay [5] and in assay [6]. Further, the result in assay [7], in assay [8], in [9], in [10], in assay [11] and in assay [13] was inactive. In addition, the outcome in [14] and in [15] was inactive. For the same compound, the AC50 in assay [12] is 90.9 nM (active).
With `CC(=O)c1ccccc1N`, the call in [1], in assay [2], in assay [3], in assay [16], in [4] and in [5] was inactive. Also, the outcome in assay [6], in assay [7], in assay [8], in [9], in [10] and in assay [11] was inactive. The compound was called inactive in [12], in [14], in [15] and in [17].
As for `OCCC(O)CO` (stereo not given), the compound was classed as inactive in assay [1], in assay [2], in assay [3], in [16], in assay [4] and in assay [18]. Besides, the compound was called inactive in [5], in assay [6], in assay [7], in [8], in assay [9] and in [10]. The result in assay [14], in assay [15] and in assay [17] was inactive.
For `OCC(F)(F)C(F)(F)C(F)(F)C(F)(F)C(F)(F)C(F)(F)C(F)(F)C(F)(F)CO`, the call in assay [1], in assay [2], in assay [3], in assay [19], in [16] and in assay [4] was inactive. Further, the compound was called inactive in assay [18], in assay [5], in [6], in assay [7], in assay [8] and in assay [9]. In addition, the outcome in [10], in assay [13], in [14], in assay [15] and in assay [17] was inactive.
For the compound `O=c1cccc[nH]1`, the result in [1], in assay [2], in [3], in assay [19], in [16] and in [5] was inactive. For the same compound, the result in assay [6], in assay [7], in assay [8], in assay [10], in assay [11] and in assay [12] was inactive. Besides, the call in [13], in [14], in assay [15] and in [17] was inactive.
With `NCC(F)(F)C(F)(F)C(F)(F)C(F)(F)C(F)(F)C(F)(F)C(F)(F)C(F)(F)F`, the call in assay [1], in assay [2], in assay [3], in [19], in assay [4] and in assay [5] was inactive. The result in [6], in assay [7], in assay [8], in assay [9], in assay [10] and in assay [11] was inactive. Further, the compound was classed as inactive in assay [13], in assay [14] and in assay [15].
As to `C[Si](Cl)(Cl)CCC(F)(F)C(F)(F)C(F)(F)C(F)(F)C(F)(F)C(F)(F)F`, the compound was classed as inactive in assay [1], in [2], in assay [3], in assay [16], in assay [4] and in assay [18]. Moreover, the call in [5], in [6], in assay [7], in [8], in assay [9] and in assay [10] was inactive. The call in [11], in [12], in assay [13], in assay [14], in [15] and in assay [17] was inactive.
For `CC(C)OC(=O)COc1ccc(Cl)cc1Cl`, the outcome in [1], in assay [2], in [3], in assay [19], in [16] and in [4] was inactive. The call in assay [5], in [6], in assay [7], in [8], in assay [9] and in [10] was inactive. The compound was classed as inactive in assay [11], in assay [12], in assay [13], in [14], in assay [15] and in assay [17].
